About 83,000 compounds went through this panel and 20% of them were active in at least one assay; those are over-represented in the sample as a whole.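 Plates (96-well) were seeded with cells, treated with compound at one concentration, and incubated for 48 hours before percent growth was determined.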 Unmarked numbers belong to inactive results. The source made the active and inactive calls. How the source made its calls: active means growth percent below 10; inactive means the rest.
Experiments:
Experiment in all cases: NCI-60 one-dose screen, 48 h (100 = growth as untreated, 0 = no growth, -100 = all killed)
[1] = system: SK-MEL-2 melanoma; conditions: 10 µM unless noted
[2] = system: EKVX NSCLC; conditions: 10 µM unless noted
[3] = system: SN12C renal; conditions: 10 µM unless noted
[4] = system: TK-10 renal; conditions: 10 µM unless noted
[5] = system: ACHN renal; conditions: 10 µM unless noted
[6] = system: CAKI-1 renal; conditions: 10 µM unless noted
[7] = system: A498 renal; conditions: 10 µM unless noted
[8] = system: CCRF-CEM leukemia; conditions: 10 µM unless noted
[9] = system: MOLT-4 leukemia; conditions: 10 µM unless noted
[10] = system: RPMI-8226 leukemia; conditions: 10 µM
[11] = system: OVCAR-8 ovarian; conditions: 10 µM unless noted
[12] = system: OVCAR-5 ovarian; conditions: 10 µM unless noted
[13] = system: OVCAR-4 ovarian; conditions: 10 µM unless noted
[14] = system: SK-OV-3 ovarian; conditions: 10 µM
[15] = system: OVCAR-3 ovarian; conditions: 10 µM unless noted
[16] = system: HS 578T breast; conditions: 10 µM unless noted
[17] = system: NCI/ADR-RES ovarian; conditions: 10 µM unless noted
[18] = system: UO-31 renal; conditions: 10 µM unless noted
[19] = system: SR leukemia; conditions: 10 µM unless noted
[20] = system: IGROV1 ovarian; conditions: 10 µM unless noted

N#CCCN1CCN(CCC#N)C1=S
growth [1]: 93.4% | growth [2]: 102% | growth [3]: 95.2% | growth [4]: 98.1% | growth [5]: 102% | growth [6]: 86.4% | growth [7]: 87.9% | growth [8]: 111% | growth [9]: 103% | growth [10]: 111% | growth [11]: 98.1% | growth [12]: 101% | growth [13]: 108% | growth [14]: 108% | growth [15]: 110% | growth [16]: 104% | growth [17]: 102%

O=C(O)CCN1CCN(c2cccc(Cl)c2)CC1
growth [1]: 107% | growth [3]: 100% | growth [18]: 106% | growth [4]: 138% | growth [5]: 94.8% | growth [6]: 87.6% | growth [7]: 94.2% | growth [8]: 105% | growth [9]: 91.3% | growth [19]: 88% | growth [10]: 112% | growth [11]: 99.1% | growth [12]: 98.9% | growth [13]: 92% | growth [14]: 104% | growth [20]: 105% | growth [15]: 122% | growth [16]: 105% | growth [17]: 112%

Cn1c2c(cc(S(=O)(=O)c3ccccc3)c1=O)CCc1c-2cnn1-c1cccc(Cl)c1
growth [1]: 107% | growth [3]: 90.3% | growth [18]: -84.5% (active) | growth [4]: 86.5% | growth [5]: -87.9% (active) | growth [6]: -58% (active) | growth [7]: 71.4% | growth [8]: 90.9% | growth [9]: 86.2% | growth [19]: 77.6% | growth [10]: 82.6% | growth [11]: 88.8% | growth [12]: 93% | growth [13]: 60.9% | growth [14]: 86.8% | growth [20]: 97.5% | growth [15]: 98.1% | growth [16]: 92% | growth [17]: 90.6%

CSc1nnc(-c2sc3nnc(-c4ccccc4)c(-c4ccccc4)c3c2O)o1
growth [1]: 102% | growth [2]: 77.5% | growth [3]: 75.7% | growth [4]: 100% | growth [5]: 83.6% | growth [6]: 43.5% | growth [8]: 47.4% | growth [9]: 61.8% | growth [19]: 62.5% | growth [10]: 67.2% | growth [11]: 85.8% | growth [12]: 101% | growth [14]: 85.5% | growth [15]: 86.8% | growth [16]: 98.4%

CCOC(=O)C(CC(c1ccccc1)N1CCCCC1)[N+](=O)[O-] (configuration not stated)
growth [1]: 88.5% | growth [3]: 76.9% | growth [18]: 46.2% | growth [4]: 112% | growth [5]: 72.6% | growth [6]: 103% | growth [7]: 88.4% | growth [8]: 49.5% | growth [9]: 63.7% | growth [19]: 77.7% | growth [10]: 57.9% | growth [11]: 87.1% | growth [12]: 104% | growth [13]: 96.5% | growth [14]: 97.7% | growth [20]: 76.3% | growth [15]: 53.3% | growth [16]: 98.6% | growth [17]: 61.4%

O=C1c2ccccc2-c2nnc(-c3ccc(Br)cc3)cc21
growth [1]: -0.262% (active) | growth [3]: 27.9% | growth [18]: 46.9% | growth [4]: 119% | growth [5]: 34.8% | growth [6]: 60.3% | growth [7]: 97% | growth [8]: 20.7% | growth [9]: 4.61% (active) | growth [19]: 11.6% | growth [10]: 27.4% | growth [11]: 77.7% | growth [12]: 110% | growth [13]: 10.1% | growth [14]: 91.6% | growth [20]: 40.4% | growth [15]: -23% (active) | growth [16]: 48.2%

O=C(CCCCCCC(=O)Nc1ccc2c(c1)/C(=C/c1ccc[nH]1)C(=O)N2)NO
growth [1]: 37% | growth [3]: 12.2% | growth [18]: 6.77% (active) | growth [4]: 5.62% (active) | growth [5]: 4.49% (active) | growth [6]: 2.67% (active) | growth [7]: -59.3% (active) | growth [8]: 6.86% (active) | growth [9]: 4.16% (active) | growth [19]: 4.1% (active) | growth [10]: -19.5% (active) | growth [11]: 11.2% | growth [12]: 0.698% (active) | growth [13]: 23.7% | growth [14]: 12.2% | growth [20]: -4.96% (active) | growth [15]: -57.8% (active) | growth [16]: 9.71% (active) | growth [17]: 35.7%

Cc1c(C)n(CC(O)CNC2CCCCC2C)c2ccccc12 (configuration not stated)
growth [1]: -49.9% (active) | growth [3]: -41.9% (active) | growth [18]: -87.5% (active) | growth [4]: -76.3% (active) | growth [5]: -41.3% (active) | growth [6]: -38.7% (active) | growth [7]: 63.3% | growth [8]: -9.05% (active) | growth [9]: 4.33% (active) | growth [19]: 1.95% (active) | growth [10]: -10.6% (active) | growth [11]: 4.94% (active) | growth [12]: -58.8% (active) | growth [13]: -26.2% (active) | growth [14]: 52.9% | growth [20]: -73.1% (active) | growth [15]: -89.8% (active) | growth [16]: 28.3% | growth [17]: 3.85% (active)

Cc1ccc(S(=O)(=O)N2C/C(=C\c3cc(F)cc(F)c3)C(=O)/C(=C/c3cc(F)cc(F)c3)C2)cc1
growth [1]: -25.9% (active) | growth [3]: -73.9% (active) | growth [18]: -90.5% (active) | growth [4]: 8.08% (active) | growth [5]: -91.4% (active) | growth [6]: -7.75% (active) | growth [7]: -25.7% (active) | growth [8]: -9.43% (active) | growth [9]: -5.52% (active) | growth [19]: 3.56% (active) | growth [10]: -15.1% (active) | growth [11]: -29% (active) | growth [12]: -30.6% (active) | growth [13]: -31.4% (active) | growth [14]: 14.9% | growth [20]: -58.6% (active) | growth [15]: -82.9% (active) | growth [16]: 11.3% | growth [17]: 7.23% (active)

Clc1ccc(C2=Nc3cccc4cccc(c34)N2)cc1Cl
growth [1]: 96.2% | growth [2]: 91.1% | growth [3]: 110% | growth [18]: 72.3% | growth [5]: 94.7% | growth [8]: 67.4% | growth [10]: 56.8% | growth [11]: 97.7% | growth [12]: 126% | growth [13]: 32.6% | growth [14]: 98.1% | growth [20]: 71.8% | growth [15]: 86% | growth [17]: 95.8%

COc1nc2c(cc1S(=O)(=O)c1ccccc1)CCc1c-2cnn1-c1cccc(Cl)c1
growth [1]: 88.9% | growth [3]: 77.4% | growth [18]: -15.6% (active) | growth [4]: 94.2% | growth [5]: 68.3% | growth [6]: 63.5% | growth [7]: 54.6% | growth [8]: 70.4% | growth [9]: 66.1% | growth [19]: 47.4% | growth [10]: 56.6% | growth [11]: 81.8% | growth [12]: 80.1% | growth [13]: 87% | growth [14]: 83.2% | growth [20]: 94.9% | growth [15]: 93.7% | growth [16]: 102%

Cc1nc2cc(Nc3nc(Nc4ccc(F)cc4)nc(-c4cccs4)n3)ccc2n1Cc1ccccc1
growth [1]: 72.9% | growth [3]: 70.3% | growth [18]: 36.5% | growth [4]: 62.7% | growth [5]: 45.6% | growth [6]: 70.2% | growth [7]: 56% | growth [8]: 27.2% | growth [9]: 23.5% | growth [19]: 18% | growth [10]: -0.339% (active) | growth [11]: 37% | growth [12]: 92% | growth [13]: 51% | growth [14]: 95.1% | growth [20]: 48.3% | growth [15]: 66.7% | growth [16]: 50.3% | growth [17]: 57.3%

C=CC[P+](c1ccccc1)(c1ccccc1)c1ccccc1
growth [1]: 24.6% | growth [3]: 69.7% | growth [18]: 99.7% | growth [4]: 78.7% | growth [5]: 91.2% | growth [6]: 90.9% | growth [7]: 81.5% | growth [8]: 59.7% | growth [9]: 62.5% | growth [19]: 35.7% | growth [10]: 6.29% (active) | growth [11]: 45.8% | growth [12]: 77% | growth [13]: 46% | growth [14]: 70.8% | growth [20]: 73.2% | growth [15]: 32% | growth [16]: 79.4% | growth [17]: 112%

CCCCC(=O)N/N=C/c1cc(I)cc(I)c1O
growth [1]: 64.3% | growth [3]: 56.3% | growth [18]: 34.9% | growth [4]: 49.3% | growth [5]: 23.6% | growth [6]: 21.6% | growth [7]: 70.4% | growth [8]: 14.9% | growth [9]: 28.2% | growth [19]: 16.8% | growth [10]: 53% | growth [11]: 36.6% | growth [12]: 59.6% | growth [13]: 34.1% | growth [14]: 58.6% | growth [20]: 35.8% | growth [15]: 18.7% | growth [16]: 76.6% | growth [17]: 23.9%

Brc1ccccc1Nc1ccc2nnc(-c3ccncc3)n2n1
growth [1]: 98% | growth [3]: 101% | growth [18]: 82.1% | growth [4]: 114% | growth [5]: 97% | growth [6]: 87.1% | growth [7]: 101% | growth [8]: 85% | growth [9]: 92.6% | growth [19]: 61.7% | growth [10]: 91.1% | growth [11]: 100% | growth [12]: 101% | growth [13]: 104% | growth [14]: 102% | growth [20]: 93.6% | growth [15]: 103% | growth [16]: 109%

C=C(C)COC(=O)c1ccccc1C(=O)OCC1(C)CO1 (configuration not stated)
growth [1]: 97.5% | growth [2]: 103% | growth [3]: 95.9% | growth [4]: 102% | growth [5]: 105% | growth [6]: 96.6% | growth [7]: 108% | growth [8]: 97.2% | growth [9]: 99.7% | growth [10]: 110% | growth [11]: 95.6% | growth [12]: 96.8% | growth [13]: 110% | growth [14]: 110% | growth [15]: 108% | growth [16]: 104% | growth [17]: 101%

Cc1ccc(-c2c3c(N)c4c(nc3nc3c2c(C)nn3-c2ccccc2)CCCC4)cc1
growth [1]: 96% | growth [3]: 99.8% | growth [18]: 88% | growth [4]: 102% | growth [5]: 97.7% | growth [6]: 93.2% | growth [7]: 92.2% | growth [8]: 82.7% | growth [9]: 92.6% | growth [19]: -4.06% (active) | growth [10]: 94.1% | growth [11]: 98.1% | growth [12]: 101% | growth [13]: 96% | growth [14]: 99.9% | growth [20]: 98.6% | growth [15]: 116% | growth [16]: 105% | growth [17]: 106%

Source: PubChem BioAssay (NCI)
